Assay [1] has as its target human Retinoid X Receptor beta (RXRb), RXRB (gene 6257) (UniProt P28702). Put plainly: ATG_RXRb_TRANS: Attagene TRANS-FACTORIAL HepG2 Assay for human Retinoid X Receptor beta (RXRb) (AID 2283013; active = hit-call score of the fitted dose curve at least 0.9, where 1 is the maximum). Put shortly: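 Readout is reporter transcript induction after 24 h dosing. It is measured by RT-PCR of total RNA followed by fluorescent capillary electrophoresis. HepG2 liver cells carry transfected multiple reporter units driven by an exogenous RXRb-Gal4 fusion; activity is relative to DMSO.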

In assay [2] the target is human Thyroid Receptor alpha (THRa1), THRA (gene 7067) (UniProt P10827). Put plainly: ATG_THRa1_TRANS: Attagene TRANS-FACTORIAL HepG2 Assay for human Thyroid Receptor alpha (THRa1) (AID 2283014; active = hit-call score of the fitted dose curve at least 0.9, where 1 is the maximum). An outline of the steps: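 Measured here is mRNA from a GAL4-UAS reporter in transfected HepG2 cells carrying a Gal4-fused receptor, 24 h post-dose. DMSO served as negative control and baseline.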
Chain of human Thyroid Receptor alpha (THRa1), THRA (gene 7067) (P10827 whole entry, looked up, the tested form may be a part): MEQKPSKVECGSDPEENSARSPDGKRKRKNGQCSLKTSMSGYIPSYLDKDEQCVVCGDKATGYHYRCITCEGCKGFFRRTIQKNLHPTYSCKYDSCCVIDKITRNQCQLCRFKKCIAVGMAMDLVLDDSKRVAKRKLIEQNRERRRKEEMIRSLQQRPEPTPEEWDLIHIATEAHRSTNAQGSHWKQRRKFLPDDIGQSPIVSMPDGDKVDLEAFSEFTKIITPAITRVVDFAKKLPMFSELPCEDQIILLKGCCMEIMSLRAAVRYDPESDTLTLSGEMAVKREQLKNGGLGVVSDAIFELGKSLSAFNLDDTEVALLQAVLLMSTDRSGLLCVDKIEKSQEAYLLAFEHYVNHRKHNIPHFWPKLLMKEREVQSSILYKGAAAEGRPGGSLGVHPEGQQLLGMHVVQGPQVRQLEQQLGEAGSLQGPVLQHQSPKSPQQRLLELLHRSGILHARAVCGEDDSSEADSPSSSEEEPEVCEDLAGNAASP

In assay [3] the target is human Vitamin D Receptor (VDR), VDR (gene 7421) (UniProt P11473). As to the kind of experiment: ATG_VDR_TRANS: Attagene TRANS-FACTORIAL HepG2 Assay for human Vitamin D Receptor (VDR) (AID 2283022; active = hit-call score of the fitted dose curve at least 0.9, where 1 is the maximum). Put shortly: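 Multiplexed TRANS reporter in HepG2; 24 h treatment; reporter mRNA by RT-PCR plus capillary electrophoresis; upregulation scored relative to DMSO.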
Chain of human Vitamin D Receptor (VDR), VDR (gene 7421) (P11473 whole entry, looked up): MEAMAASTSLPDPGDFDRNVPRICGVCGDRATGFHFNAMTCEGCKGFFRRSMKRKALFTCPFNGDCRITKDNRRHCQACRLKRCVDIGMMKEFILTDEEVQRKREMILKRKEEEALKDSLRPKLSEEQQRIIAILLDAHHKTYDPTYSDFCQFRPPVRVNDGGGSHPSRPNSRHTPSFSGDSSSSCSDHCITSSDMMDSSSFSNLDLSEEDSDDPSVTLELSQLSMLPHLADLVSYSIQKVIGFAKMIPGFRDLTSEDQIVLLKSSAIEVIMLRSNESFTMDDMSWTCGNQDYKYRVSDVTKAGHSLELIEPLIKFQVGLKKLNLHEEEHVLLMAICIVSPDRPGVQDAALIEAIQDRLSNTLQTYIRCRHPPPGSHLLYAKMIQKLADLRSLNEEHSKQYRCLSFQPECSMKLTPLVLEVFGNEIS
Read-out in assay [4]: E-selectin (Homo sapiens) (UniProt P16581)
As to the kind of experiment: BSK_3C_Eselectin: BioMAP Diversity Plus: 3C Assay for Eselectin Biomarker Activity (AID 2283015).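 As to outcome: cell surface E-selectin protein quantified by ELISA 24 h after dosing.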 To be noted: primary human endothelial cells (HUVEC); actives raise or lower the signal. Put shortly: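 Endpoint derived by bidirectional fitting against DMSO vehicle; signal is ELISA-detected E-selectin from primary HUVEC at 24 h post-dosing, with parallel SRB staining (0.1% SRB, 560 nm) flagging cytotoxicity.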

Read-out in assay [5]: Interleukin-1 alpha (IL1a), IL1A (gene 3552)
As to the kind of experiment: BSK_BE3C_IL1a: BioMAP Diversity Plus: BE3C Assay for Interleukin-1 alpha (IL1a) Biomarker Activity (AID 2283016). The conditions noted are these: primary human bronchial epithelial cells; actives raise or lower the signal. An outline of the steps: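 IL-1a measured by ELISA after 24 h treatment of human primary bronchial epithelial cells, with gain or loss of signal fitted versus DMSO. Parallel cultures stained with SRB gauge overt cytotoxicity.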

Read-out in assay [6]: Monocyte Chemoattractant Protein-1 (MCP1), CCL2 (gene 6347)
As to the kind of experiment: BSK_3C_MCP1: BioMAP Diversity Plus: 3C Assay for Monocyte Chemoattractant Protein-1 (MCP1) Biomarker Activity (AID 2283017). The conditions noted are these: primary human endothelial cells (HUVEC); actives raise or lower the signal. Put shortly:
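Using human vascular primary endothelium, researchers measured MCP-1 by ELISA 24 h after treatment, with DMSO serving as negative control for bidirectional fitting.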

Read-out in assay [7]: Monocyte Chemoattractant Protein-1 (MCP1), CCL2 (gene 6347)
As to the kind of experiment: BSK_4H_MCP1: BioMAP Diversity Plus: 4H Assay for Monocyte Chemoattractant Protein-1 (MCP1) Biomarker Activity (AID 2283018). To be noted: primary human endothelial cells (HUVEC); actives raise or lower the signal. An outline of the steps:
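ELISA of MCP-1 (CCL2) 24 h after chemical dosing of HUVEC in the BioMAP 4H system. Gain or loss versus DMSO fitted; parallel SRB staining (560 nm) tracked overt cytotoxicity.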

Read-out in assay [8]: Human Leukocyte Antigen - DR isotype (HLADR), HLA-DRA (gene 3122)
As to the kind of experiment: BSK_3C_HLADR: BioMAP Diversity Plus: 3C Assay for Human Leukocyte Antigen - DR isotype (HLADR) Biomarker Activity (AID 2283019). The conditions noted are these: primary human endothelial cells (HUVEC); actives raise or lower the signal. An outline of the steps: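 Compound added to primary HUVEC cultures, 24 h incubation, then HLA-DR determined by ELISA; endpoint derived by bidirectional fitting relative to DMSO negative control.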

Read-out in assay [9]: Interleukin-8 (IL8), CXCL8 (gene 3576)
As to the kind of experiment: BSK_3C_IL8: BioMAP Diversity Plus: 3C Assay for Interleukin-8 (IL8) Biomarker Activity (AID 2283020). The conditions noted are these: primary human endothelial cells (HUVEC); actives raise or lower the signal. An outline of the steps:
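IL-8 was measured by ELISA in HUVEC cultures 24 h after chemical dosing, with gain or loss of signal fitted relative to DMSO. Parallel SRB total-protein staining tracked overt cytotoxicity.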

Read-out in assay [10]: Monokine induced gamma interferon (MIG), CXCL9 (gene 4283)
Put plainly: BSK_3C_MIG: BioMAP Diversity Plus: 3C Assay for Monokine induced gamma interferon (MIG) Biomarker Activity (AID 2283021).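 As to AC50: MIG protein level measured by immunoassay in the treated endothelial cultures.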 The conditions noted are these: primary human endothelial cells (HUVEC); actives raise or lower the signal. Put shortly: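 ELISA measurement of MIG in human umbilical vein endothelial cells 24 h after treatment. Cytotoxicity tracked by SRB staining in parallel cultures; gain or loss of signal fitted relative to DMSO.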

Assay [11] can be described thus: BSK_3C_SRB: Viability Assessment in the BioMAP Diversity Plus: 3C Assay (AID 2283023).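 Also: cells read 24 h after compound dosing; fitted both ways against DMSO so a hit may be signal rise or drop.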 The conditions noted are these: primary human endothelial cells (HUVEC). An outline of the steps:
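Overt cytotoxicity is gauged in parallel confluent HUVEC cultures by SRB total-protein staining at the time of biomarker measurement, 24 h after dosing. Gain or loss of signal is fitted versus DMSO.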

Read-out in assay [12]: Matrix Metallopeptidase 1 (MMP1), MMP1 (gene 4312)
As to the kind of experiment: BSK_BE3C_MMP1: BioMAP Diversity Plus: BE3C Assay for Matrix Metallopeptidase 1 (MMP1) Biomarker Activity (AID 2283024). To be noted: primary human bronchial epithelial cells; actives raise or lower the signal. Put shortly: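 ELISA measurement of MMP-1 after 24 h compound exposure of primary human bronchial epithelial cells. Changes in either direction fitted relative to DMSO; parallel SRB staining checked overt cytotoxicity.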

Assay [13] is described as follows: BSK_3C_Vis: BioMAP Diversity Plus: 3C Assay for Morphology Visualization (AID 2283025).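 Also: fitted both ways so gain or loss versus DMSO counts.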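 As to AC50: light microscopy image of cell morphology used as background control.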 To be noted: primary human endothelial cells (HUVEC). An outline of the steps:
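Light-microscopy visualization of HUVEC cultures at 24 h post-treatment, with DMSO as baseline for bidirectional fitting.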

Read-out in assay [14]: Pselectin, SELP (gene 6403)
Put plainly: BSK_4H_Pselectin: BioMAP Diversity Plus: 4H Assay for Pselectin Biomarker Activity (AID 2283026). To be noted: primary human endothelial cells (HUVEC); actives raise or lower the signal. Put shortly: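 ELISA of surface P-selectin on HUVEC, 24 h after dosing, with parallel SRB staining (0.1% after 10% TCA fixation, 560 nm) for overt cytotoxicity. Activity fitted in both directions relative to DMSO.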

A short description of assay [15]: BSK_4H_SRB: Viability Assessment in the BioMAP Diversity Plus: 4H Assay (AID 2283027).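 Also: cells exposed to compound for 24 h before staining.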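 As to AC50: curves fitted both ways versus DMSO so AC50 may be loss or gain.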 The conditions noted are these: primary human endothelial cells (HUVEC). Put shortly: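 HUVEC, 24 h post-dose; 10% TCA fix, 0.1% SRB stain, A560 nm. Total protein = overt cytotoxicity, parallel to biomarker read. Bidirectional fit vs DMSO baseline.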
A short description of assay [16]: BSK_BE3C_SRB: Viability Assessment in the BioMAP Diversity Plus: BE3C Assay (AID 2283028).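 As to AC50: fitted both ways so AC50 may mark signal gain or loss versus DMSO.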 To be noted: primary human bronchial epithelial cells. An outline of the steps:
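SRB total-protein staining (0.1%, after TCA fixation) of chemically dosed human bronchial epithelial primary cells at 24 h; DMSO serves as the negative control for bidirectional curve fitting.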

Read-out in assay [17]: Thrombomodulin, THBD (gene 7056)
Put plainly: BSK_3C_Thrombomodulin: BioMAP Diversity Plus: 3C Assay for Thrombomodulin Biomarker Activity (AID 2283029). The conditions noted are these: primary human endothelial cells (HUVEC); actives raise or lower the signal. Put shortly:
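ELISA measurement of thrombomodulin on HUVEC surface 24 h after chemical dosing; activity fitted in both directions relative to DMSO vehicle.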

Read-out in assay [18]: Urokinase-type plasminogen activator receptor (uPAR), PLAUR (gene 5329)
As to the kind of experiment: BSK_4H_uPAR: BioMAP Diversity Plus: 4H Assay for Urokinase-type plasminogen activator receptor (uPAR) Biomarker Activity (AID 2283030). To be noted: primary human endothelial cells (HUVEC); actives raise or lower the signal. Put shortly:
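Endpoint derived via bidirectional curve fitting against DMSO baseline; readout was ELISA detection of uPAR on umbilical vein endothelial cells at 24 h post-treatment, with SRB-stained parallel cultures assessing cytotoxicity.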

Read-out in assay [19]: Human Leukocyte Antigen - DR isotype (HLADR), HLA-DRA (gene 3122)
As to the kind of experiment: BSK_BE3C_HLADR: BioMAP Diversity Plus: BE3C Assay for Human Leukocyte Antigen - DR isotype (HLADR) Biomarker Activity (AID 2283032). The conditions noted are these: primary human bronchial epithelial cells; actives raise or lower the signal. Put shortly:
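Cell-surface HLA-DR ELISA readout at 24 h after dosing in the BE3C primary human lung bronchial epithelial system; gain or loss of signal against DMSO, with parallel sulforhodamine B staining of total protein for overt cytotoxicity.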

Read-out in assay [20]: Vascular endothelial growth factor receptor 2 (Homo sapiens) (UniProt P35968)
Put plainly: BSK_4H_VEGFRII: BioMAP Diversity Plus: 4H Assay for Vascular endothelial growth factor receptor 2 (VEGFR2) Biomarker Activity (AID 2283031). The conditions noted are these: primary human endothelial cells (HUVEC); actives raise or lower the signal. Put shortly:
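In this multiplexed HUVEC system, biomarker ELISA was performed after 24 h chemical exposure. Parallel SRB staining (TCA fixation, 560 nm) tracked cytotoxicity; DMSO served as baseline.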

As usually defined, the AC50 is the midpoint of the concentration-response curve, whichever way the signal moves.

Where “and” joins values, the source holds several entries; their conditions need not be identical. Equal values may be shown once. Inconclusive results are not listed. Calls of active or inactive are those of the source. The calls were made as follows, unless noted: active = hit-call score of the fitted dose curve at least 0.9, where 1 is the maximum; inactive = score below 0.9.

Chain of human Retinoid X Receptor beta (RXRb), RXRB (gene 6257) (P28702 whole entry, looked up, the tested form may be a part): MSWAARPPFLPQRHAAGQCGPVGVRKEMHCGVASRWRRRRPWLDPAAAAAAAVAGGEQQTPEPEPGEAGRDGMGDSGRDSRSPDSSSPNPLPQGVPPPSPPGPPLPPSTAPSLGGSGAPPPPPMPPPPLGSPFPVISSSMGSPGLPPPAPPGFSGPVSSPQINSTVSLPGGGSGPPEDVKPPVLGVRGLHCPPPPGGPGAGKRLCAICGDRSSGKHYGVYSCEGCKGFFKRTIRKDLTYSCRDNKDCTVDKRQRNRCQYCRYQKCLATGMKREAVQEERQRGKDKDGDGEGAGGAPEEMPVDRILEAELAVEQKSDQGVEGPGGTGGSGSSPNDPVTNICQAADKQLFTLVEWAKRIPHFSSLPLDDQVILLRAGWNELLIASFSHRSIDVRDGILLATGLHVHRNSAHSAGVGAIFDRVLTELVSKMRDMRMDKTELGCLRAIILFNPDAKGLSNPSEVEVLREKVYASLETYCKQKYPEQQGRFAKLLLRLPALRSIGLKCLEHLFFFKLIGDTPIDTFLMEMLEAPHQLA
Chain of E-selectin (Homo sapiens) (P16581 whole entry, looked up): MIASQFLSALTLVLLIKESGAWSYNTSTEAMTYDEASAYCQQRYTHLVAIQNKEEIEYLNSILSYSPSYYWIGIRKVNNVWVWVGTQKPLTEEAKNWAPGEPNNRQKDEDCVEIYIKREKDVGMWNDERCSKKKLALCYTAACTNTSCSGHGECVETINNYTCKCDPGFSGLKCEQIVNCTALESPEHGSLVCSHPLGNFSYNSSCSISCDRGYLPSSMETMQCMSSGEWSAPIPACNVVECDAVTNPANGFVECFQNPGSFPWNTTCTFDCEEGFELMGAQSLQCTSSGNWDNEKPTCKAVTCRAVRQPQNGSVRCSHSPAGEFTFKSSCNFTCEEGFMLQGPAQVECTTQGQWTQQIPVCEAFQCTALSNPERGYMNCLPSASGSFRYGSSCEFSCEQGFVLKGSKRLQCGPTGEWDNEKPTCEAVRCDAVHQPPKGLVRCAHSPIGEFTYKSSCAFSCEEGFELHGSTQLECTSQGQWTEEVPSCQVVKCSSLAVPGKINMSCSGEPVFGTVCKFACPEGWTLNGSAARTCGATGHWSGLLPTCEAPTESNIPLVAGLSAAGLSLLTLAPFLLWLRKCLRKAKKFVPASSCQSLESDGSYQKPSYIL

Consider `CN(CCCC(=O)c1cccnc1)N=O`, for which the call in assay [1], in assay [2] and in assay [3] was inactive.
For `c1cc[c]([Hg][c]2ccccc2)cc1`, the call in [1], in assay [2] and in [3] was inactive.
With `CC(C)C1CCC(Cc2ccc(Cl)cc2)C1(O)Cn1cncn1` (stereo unspecified), the call in [1], in assay [2] and in assay [3] was inactive.
In the case of `CC(=O)[O][Hg][c]1ccccc1`, the concentration at half-maximal activity (AC50) was 14.8 µM (active) in assay [1]; 3.04 µM (active) in [4]; 2.57 µM (active) in [5]; 0.964 µM (active) in assay [6]; 1.03 µM (active) in assay [7]; 0.317 µM (active) in assay [8]. Also, the AC50 is 6 µM (active) in [9]; 2.73 µM (active) in [10]; 0.146 µM (active) in assay [11]; 2.93 µM (active) in assay [12]; 0.954 µM (active) in assay [13]; 1.29 µM (active) in [14]. For the same compound, the AC50 is 1.68 µM (active) in [15]; 1.88 µM (active) in [16]; 3.83 µM (active) in [17]; 1.74 µM (active) in assay [18]; 0.355 µM (active) in [19]. The compound was called inactive in [2].
For the compound `O=P(O)(O)CN(CP(=O)(O)O)CP(=O)(O)O`, the call in [1], in [2] and in assay [3] was inactive.
Take `C1CCC(NC2CCCCC2)CC1`: the outcome in assay [1], in assay [2] and in assay [3] was inactive.
For the compound `BrCCBr`, in assay [1], the AC50 is 48.2 µM (active). Further, the compound was classed as inactive in assay [2], in assay [4], in assay [5], in assay [6], in assay [7] and in assay [8]. For the same compound, the outcome in assay [9], in assay [10], in assay [3], in assay [11], in [12] and in assay [13] was inactive. Besides, the result in assay [14], in assay [15], in [16], in [18], in assay [20] and in assay [19] was inactive.
Take `CC(C)(C)CC(C)(C)c1ccc(O)cc1`: the AC50 in [1] is 11.1 µM (active) and 4.81 µM (active) and 6.61 µM (active); in assay [4], 7.99 µM (active); in [5], 19.5 µM (active); in [6], 9.66 µM (active); in assay [7], 6.54 µM (active); in assay [8] it was 6.4 µM (active). Besides, the AC50 in assay [9] is 10.1 µM (active); in [10] it was 12.4 µM (active); in assay [11], 7.28 µM (active); in assay [12] it was 33.7 µM (active); in assay [13], 6.71 µM (active); in assay [14], 11.4 µM (active). Moreover, the AC50 is 9.01 µM (active) in assay [15], 13.3 µM (active) in assay [16], 9.65 µM (active) in [18] and 19.3 µM (active) in assay [19]. In addition, the outcome in [2], in [3] and in assay [20] was inactive.
Consider `CCOP(=O)(CN(CCO)CCO)OCC`, for which the call in assay [1], in assay [2] and in [3] was inactive.
In the case of `C[C@]12CCC(=O)C[C@@H]1CC[C@@H]1[C@@H]2CC[C@]2(C)[C@@H](O)CC[C@@H]12`, the compound was called inactive in [1], in [2], in assay [5], in assay [7], in assay [10] and in [3]. The result in assay [12], in assay [13], in assay [14], in assay [15], in assay [16] and in assay [18] was inactive. In addition, the outcome in assay [20] and in assay [19] was inactive. In addition, the AC50 was 18 µM (active) in [4]; 26.9 µM (active) in assay [6]; 27.8 µM (active) in [8]; 21.5 µM (active) in assay [9]; 20.9 µM (active) in assay [11].
With `CCCCOCCOC(C)=O`, the compound was classed as inactive in [1], in [2] and in assay [3].

Values taken from PubChem BioAssay (EPA / NIEHS).
